# Measurements from PubChem BioAssay (NCATS).
# “And” between values parts separate entries of the source, which are not always exact repeats. Equal values may be shown once. A number with no mark means an inactive call. Inconclusive results are not listed. The source made the active and inactive calls. Unless noted, calls come from the whole dose curve; as a rule, active = well fitted curve in either direction with a large enough effect (not every such curve was filed as active); inconclusive = small, poorly fitted or top-dose-only effect, or another doubt; inactive = flat fitted curve, though single readings scatter.
# Tests used:
# [1] = molecular target: Lysosomal acid glucosylceramidase (Homo sapiens) (UniProt P04062); test: Glucocerebrosidase-p2 (AID 348; in the data active = potency below about 10 µM; note: potency is the fitted concentration of half-maximal effect); conditions: purified GBA, blue fluorogenic substrate, 40 min
# Chain of Lysosomal acid glucosylceramidase (Homo sapiens) (P04062 whole entry, looked up): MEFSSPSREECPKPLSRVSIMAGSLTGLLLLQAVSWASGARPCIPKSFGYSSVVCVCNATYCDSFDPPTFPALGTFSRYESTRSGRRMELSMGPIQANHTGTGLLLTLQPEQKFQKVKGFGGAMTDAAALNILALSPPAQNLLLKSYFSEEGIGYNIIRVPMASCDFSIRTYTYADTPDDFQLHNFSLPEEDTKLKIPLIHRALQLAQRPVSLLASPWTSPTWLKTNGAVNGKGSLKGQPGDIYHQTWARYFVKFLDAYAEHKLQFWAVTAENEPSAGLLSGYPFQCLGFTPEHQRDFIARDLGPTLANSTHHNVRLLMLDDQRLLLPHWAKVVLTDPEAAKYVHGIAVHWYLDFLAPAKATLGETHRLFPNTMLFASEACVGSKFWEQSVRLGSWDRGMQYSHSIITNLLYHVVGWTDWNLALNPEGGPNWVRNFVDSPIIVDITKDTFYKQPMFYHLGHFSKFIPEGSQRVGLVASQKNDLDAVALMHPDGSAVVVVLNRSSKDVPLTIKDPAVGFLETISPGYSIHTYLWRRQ
# Method in brief: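 Normal human glucocerebrosidase (0.2 nM) with blue fluorogenic substrate (80 uM final) in citrate/phosphate pH 5.9 with 10mM sodium taurocholate, 0.01% tween-20; 40 min RT, NaOH/glycine stop; fluorescence Ex 365/Em 440; AC50 from a titration from 0.6 nM upwards.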
# [2] = AP1 Signaling Pathway (AID 357); conditions: ME-180 AP-1-bla reporter, EGF-induced, beta-lactamase ratio, 5 h;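 note: ME-180 reporter cells stimulated with EGF at its EC50 level; % is set by controls: 0 for no effect and ±100 for the full control effect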
# Method in brief: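 In this screen, ME-180 cells in Opti-MEM with 0.5% dialyzed FBS received EC50 EGF and compound titrations for 5 h. AP-1 reporter beta-lactamase was detected via CCF4 ratio, giving AC50 for positive and negative modulators.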
# [3] = molecular target: Cytochrome P450 1A2 (Homo sapiens) (UniProt P05177); test: p450-cyp1a2 (AID 410; calls by dose curve; note: potency is the fitted concentration of half-maximal effect;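 for activity change, negative = inhibition: -100% = full effect of reference inhibitor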)
# Chain of Cytochrome P450 1A2 (Homo sapiens) (P05177 whole entry, looked up): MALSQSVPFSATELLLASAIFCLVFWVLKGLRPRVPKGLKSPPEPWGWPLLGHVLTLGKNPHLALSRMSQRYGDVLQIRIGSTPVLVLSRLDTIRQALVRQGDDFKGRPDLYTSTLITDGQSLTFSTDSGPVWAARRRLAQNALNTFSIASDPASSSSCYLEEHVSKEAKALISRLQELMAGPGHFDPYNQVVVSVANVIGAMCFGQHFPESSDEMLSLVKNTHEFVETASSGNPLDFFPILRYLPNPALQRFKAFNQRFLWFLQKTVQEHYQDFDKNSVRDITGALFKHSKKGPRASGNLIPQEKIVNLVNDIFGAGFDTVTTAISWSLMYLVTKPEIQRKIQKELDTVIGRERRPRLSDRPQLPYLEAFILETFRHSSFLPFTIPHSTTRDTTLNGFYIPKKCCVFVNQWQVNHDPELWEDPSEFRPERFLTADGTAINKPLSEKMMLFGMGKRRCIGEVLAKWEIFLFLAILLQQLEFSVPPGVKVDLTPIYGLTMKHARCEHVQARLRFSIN
# Method in brief: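 O-Demethylation of luciferin 6' methyl ether by human CYP1A2 is monitored as luciferase luminescence. Substrate sits at Km (100uM); enzyme is 20nM. Values are scaled to 57 uM furafylline as maximal inhibition.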
# [4] = Stat Signaling Pathway (AID 446); conditions: ME-180 (cervical carcinoma) SIE beta-lactamase reporter, IL-6 stimulated, 5 h;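 note: ME-180 cervical cancer cells given 40 pM IL-6 alongside compound; SIE-controlled beta-lactamase reporter measured as 460/530 nm FRET emission ratio; % is set by controls: 0 for no effect and ±100 for the full control effect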
# Method in brief: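 Normalization used AC90 stimulation (300 pM IL-6) and AC90 inhibition (125 nM pan-JAK inhibitor at 40 pM IL-6). The underlying signal is SIE-driven beta-lactamase in ME-180 cells after 5 h IL-6 exposure with compound.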
# [5] = molecular target: Glucocorticoid receptor (Homo sapiens) (UniProt P04150); test: GR-GFP Redistribution (AID 450;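 active = compounds whose dose series gives a full or clear partial fitted curve of increased nuclear translocation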; note: potency is the fitted concentration of half-maximal effect); conditions: U2OS GR-GFP nuclear translocation, laser cytometry, 2 h
# Chain of Glucocorticoid receptor (Homo sapiens) (P04150 whole entry, looked up, the tested form may be a part): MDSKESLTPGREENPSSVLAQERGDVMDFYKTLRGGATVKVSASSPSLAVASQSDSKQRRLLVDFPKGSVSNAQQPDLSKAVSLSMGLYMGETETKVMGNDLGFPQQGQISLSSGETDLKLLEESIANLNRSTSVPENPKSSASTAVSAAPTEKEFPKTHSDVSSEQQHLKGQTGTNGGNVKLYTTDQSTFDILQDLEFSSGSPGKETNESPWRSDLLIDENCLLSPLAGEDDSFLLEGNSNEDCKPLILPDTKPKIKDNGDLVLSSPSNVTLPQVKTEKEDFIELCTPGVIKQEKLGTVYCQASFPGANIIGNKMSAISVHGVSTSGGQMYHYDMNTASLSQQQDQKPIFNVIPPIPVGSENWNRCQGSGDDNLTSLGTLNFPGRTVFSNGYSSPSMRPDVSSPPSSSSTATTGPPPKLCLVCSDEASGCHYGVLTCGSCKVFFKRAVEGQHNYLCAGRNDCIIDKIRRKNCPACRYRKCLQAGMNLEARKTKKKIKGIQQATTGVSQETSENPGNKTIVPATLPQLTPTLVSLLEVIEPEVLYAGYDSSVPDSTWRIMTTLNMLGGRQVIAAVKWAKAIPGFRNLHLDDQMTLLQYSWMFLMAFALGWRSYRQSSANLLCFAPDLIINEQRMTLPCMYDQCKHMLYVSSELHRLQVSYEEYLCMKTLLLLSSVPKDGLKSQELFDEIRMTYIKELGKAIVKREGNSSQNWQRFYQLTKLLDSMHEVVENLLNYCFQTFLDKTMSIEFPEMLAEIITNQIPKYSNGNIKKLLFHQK
# [6] = molecular target: Glucocorticoid receptor (Homo sapiens) (UniProt P04150); test: GR-EFC Redistribution (AID 451; calls by dose curve; note: potency is the fitted concentration of half-maximal effect); conditions: CHO-K1 GR-EFC translocation, beta-gal luminescence, 2 h
# Method in brief: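 CHO-K1 cells stably expressing nuclear-localized β-gal enzyme acceptor and GR fused C-terminally to the enzyme donor fragment; ligand-driven nuclear translocation restores β-gal by complementation. Compounds titrated up to 46 uM final, 2 h at 37 °C; luminescence read.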
# [7] = molecular target: Mitogen-activated protein kinase 10 (Mus musculus) (UniProt Q61831); test: JNK3 AlphaScreen Assay (AID 530);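 note: kinase came from lysate of stimulated human HepG2 cells; signal reports phosphorylation of biotinylated GST-cJun 1-79 at Ser73 with 10 µM ATP; % is set by controls: 0 for no effect and ±100 for the full control effect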
# Method in brief: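 Phosphorylation of biotinylated GST-cJun(1-79) at Ser73 is measured by AlphaScreen proximity luminescence. Enzyme is JNK3 in HepG2 lysates activated with interleukin-1beta and tumor necrosis factor alpha; ATP is 10 uM final.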
# [8] = molecular target: 3',5'-cyclic-AMP phosphodiesterase 4B (Homo sapiens) (UniProt Q07343); test: qHTS Assay for Inhibitors of PDE-IV (AID 607; active = well fitted activation curve with a large enough effect in the main read-out, with a control signal flat, not every such curve was filed as active; note: % of control where 0% means no effect)
# Chain of 3',5'-cyclic-AMP phosphodiesterase 4B (Homo sapiens) (Q07343 whole entry, looked up): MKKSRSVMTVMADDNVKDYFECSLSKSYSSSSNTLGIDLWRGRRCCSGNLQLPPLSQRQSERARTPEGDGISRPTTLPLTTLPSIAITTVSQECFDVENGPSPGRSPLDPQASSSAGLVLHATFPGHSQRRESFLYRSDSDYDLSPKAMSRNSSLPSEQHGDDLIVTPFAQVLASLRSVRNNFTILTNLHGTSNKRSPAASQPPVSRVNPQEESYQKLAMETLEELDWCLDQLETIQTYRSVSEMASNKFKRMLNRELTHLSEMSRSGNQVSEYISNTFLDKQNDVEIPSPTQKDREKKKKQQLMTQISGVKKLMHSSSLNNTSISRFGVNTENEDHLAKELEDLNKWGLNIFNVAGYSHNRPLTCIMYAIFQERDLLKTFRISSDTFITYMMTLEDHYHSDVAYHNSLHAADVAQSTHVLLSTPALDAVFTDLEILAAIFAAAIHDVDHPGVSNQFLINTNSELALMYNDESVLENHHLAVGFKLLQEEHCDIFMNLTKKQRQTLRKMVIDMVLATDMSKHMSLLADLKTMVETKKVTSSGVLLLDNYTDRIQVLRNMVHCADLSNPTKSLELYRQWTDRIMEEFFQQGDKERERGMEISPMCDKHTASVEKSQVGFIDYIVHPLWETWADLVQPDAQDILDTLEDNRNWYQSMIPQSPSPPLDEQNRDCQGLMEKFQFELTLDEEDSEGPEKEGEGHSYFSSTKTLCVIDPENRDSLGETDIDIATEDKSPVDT
# Method in brief: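 HEK293 ACTOne cells with CNG channel (1000/well), endogenous PDE4; membrane potential dye, compounds up to 22.9 uM final. Fluorescence Ex 535/Em 590; RO 20-1724 (100 uM final) as reference.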
# [9] = molecular target: Cytochrome P450 2C9 (Homo sapiens) (UniProt P11712); test: qHTS Assay for Inhibitors and Substrates of Cytochrome P450 2C9 (AID 883; active = well fitted curve in the direction sought with a large enough effect; an effect the other way counts as inactive or inconclusive; note: % is set by controls: 0 for no effect and ±100 for the full control effect; nearly all actives have a fitted effect of over 60% in size)
# Chain of Cytochrome P450 2C9 (Homo sapiens) (P11712 whole entry, looked up): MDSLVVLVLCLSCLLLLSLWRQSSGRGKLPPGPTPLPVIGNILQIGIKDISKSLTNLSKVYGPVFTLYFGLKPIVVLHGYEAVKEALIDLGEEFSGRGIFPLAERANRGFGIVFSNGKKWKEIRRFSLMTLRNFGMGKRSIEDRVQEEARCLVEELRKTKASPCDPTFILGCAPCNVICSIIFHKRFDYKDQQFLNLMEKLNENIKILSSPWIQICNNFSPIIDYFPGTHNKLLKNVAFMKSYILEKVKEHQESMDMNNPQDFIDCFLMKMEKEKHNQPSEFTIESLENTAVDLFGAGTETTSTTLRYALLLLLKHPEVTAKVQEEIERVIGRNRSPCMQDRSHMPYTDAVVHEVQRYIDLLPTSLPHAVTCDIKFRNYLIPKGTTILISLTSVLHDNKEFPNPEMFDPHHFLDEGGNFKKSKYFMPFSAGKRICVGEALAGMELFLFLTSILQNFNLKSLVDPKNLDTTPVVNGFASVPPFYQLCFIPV
# Method in brief: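 Human CYP2C9 (10nM) hydroxylated Luciferin-H (100uM, at its KM) to luciferin in 25mM KPO4. Compound was preincubated 10 min at 37C, then NADPH regeneration started a 60 min reaction at 37C. Luminescence was read after detection reagent, normalized to 57uM sulphaphenazole.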
# [10] = molecular target: Cytochrome P450 3A4 (Homo sapiens) (UniProt P08684); test: qHTS Assay for Inhibitors and Substrates of Cytochrome P450 3A4 (AID 884; active = well fitted curve in the direction sought with a large enough effect; an effect the other way counts as inactive or inconclusive; note: % is set by controls: 0 for no effect and ±100 for the full control effect; nearly all actives have a fitted effect of over 50% in size)
# Chain of Cytochrome P450 3A4 (Homo sapiens) (P08684 whole entry, looked up): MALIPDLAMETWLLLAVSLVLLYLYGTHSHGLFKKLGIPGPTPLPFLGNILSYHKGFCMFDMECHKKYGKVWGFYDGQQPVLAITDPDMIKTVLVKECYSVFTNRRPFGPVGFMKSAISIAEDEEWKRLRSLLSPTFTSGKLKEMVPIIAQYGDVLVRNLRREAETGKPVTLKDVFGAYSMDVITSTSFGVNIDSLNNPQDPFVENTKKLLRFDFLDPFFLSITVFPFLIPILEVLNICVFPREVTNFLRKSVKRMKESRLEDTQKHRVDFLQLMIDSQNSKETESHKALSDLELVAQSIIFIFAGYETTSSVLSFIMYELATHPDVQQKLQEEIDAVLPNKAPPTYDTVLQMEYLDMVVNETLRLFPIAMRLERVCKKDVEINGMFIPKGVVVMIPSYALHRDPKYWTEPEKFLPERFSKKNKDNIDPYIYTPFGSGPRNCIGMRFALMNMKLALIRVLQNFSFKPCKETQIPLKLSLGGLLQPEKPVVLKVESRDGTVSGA
# Method in brief: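 Luminescent readout of luciferin produced by CYP3A4 (20 nM) dealkylation of Luciferin-PPXE, 25 uM (its KM). NADPH-driven reaction ran 60 min at RT after 10 min compound preincubation; data scaled to 57 uM ketoconazole as 100% inhibition.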
# [11] = molecular target: Cytochrome P450 2D6 (Homo sapiens) (UniProt P10635); test: qHTS Assay for Inhibitors and Substrates of Cytochrome P450 2D6 (AID 891; active = well fitted curve in the direction sought with a large enough effect; an effect the other way counts as inactive or inconclusive;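 note: luciferin methyl ether substrate demethylated by CYP2D6 with NADPH regeneration; % is set by controls: 0 for no effect and ±100 for the full control effect; nearly all actives have a fitted effect of over 60% in size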)
# Chain of Cytochrome P450 2D6 (Homo sapiens) (P10635 whole entry, looked up): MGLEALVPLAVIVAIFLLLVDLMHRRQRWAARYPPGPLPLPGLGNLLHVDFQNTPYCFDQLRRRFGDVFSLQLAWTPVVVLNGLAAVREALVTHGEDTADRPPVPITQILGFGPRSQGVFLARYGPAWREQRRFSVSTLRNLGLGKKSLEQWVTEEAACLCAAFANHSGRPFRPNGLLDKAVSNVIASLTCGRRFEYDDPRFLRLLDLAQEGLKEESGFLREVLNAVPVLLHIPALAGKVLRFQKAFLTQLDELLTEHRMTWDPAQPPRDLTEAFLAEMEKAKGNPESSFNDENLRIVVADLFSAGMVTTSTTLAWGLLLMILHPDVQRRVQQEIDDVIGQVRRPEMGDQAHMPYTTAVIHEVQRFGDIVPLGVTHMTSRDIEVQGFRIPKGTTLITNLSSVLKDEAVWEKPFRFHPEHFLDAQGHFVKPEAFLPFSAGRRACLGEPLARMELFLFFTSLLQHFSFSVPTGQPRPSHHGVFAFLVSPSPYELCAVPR
# Method in brief: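 Luminescent read-out of luciferin formed by 5 nM human CYP2D6 demethylating 30 uM Luciferin-ME EGE (Km level) over 60 min at room temperature after NADPH regeneration addition. Data normalized to full inhibition by 1.43 uM quinidine.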
# [12] = molecular target: Ubiquitin carboxyl-terminal hydrolase 1 (Homo sapiens) (UniProt O94782); test: Inhibitors of USP1/UAF1: Pilot qHTS (AID 504865; active = well fitted curve in the direction sought with a large enough effect; an effect the other way counts as inactive or inconclusive;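 note: rhodamine fluorescence freed from ubiquitin-rhodamine substrate followed over time; top concentration of the series differs between compounds; % is set by controls: 0 for no effect and ±100 for the full control effect; nearly all actives have a fitted effect of over 35% in size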)
# Chain of Ubiquitin carboxyl-terminal hydrolase 1 (Homo sapiens) (O94782 whole entry, looked up): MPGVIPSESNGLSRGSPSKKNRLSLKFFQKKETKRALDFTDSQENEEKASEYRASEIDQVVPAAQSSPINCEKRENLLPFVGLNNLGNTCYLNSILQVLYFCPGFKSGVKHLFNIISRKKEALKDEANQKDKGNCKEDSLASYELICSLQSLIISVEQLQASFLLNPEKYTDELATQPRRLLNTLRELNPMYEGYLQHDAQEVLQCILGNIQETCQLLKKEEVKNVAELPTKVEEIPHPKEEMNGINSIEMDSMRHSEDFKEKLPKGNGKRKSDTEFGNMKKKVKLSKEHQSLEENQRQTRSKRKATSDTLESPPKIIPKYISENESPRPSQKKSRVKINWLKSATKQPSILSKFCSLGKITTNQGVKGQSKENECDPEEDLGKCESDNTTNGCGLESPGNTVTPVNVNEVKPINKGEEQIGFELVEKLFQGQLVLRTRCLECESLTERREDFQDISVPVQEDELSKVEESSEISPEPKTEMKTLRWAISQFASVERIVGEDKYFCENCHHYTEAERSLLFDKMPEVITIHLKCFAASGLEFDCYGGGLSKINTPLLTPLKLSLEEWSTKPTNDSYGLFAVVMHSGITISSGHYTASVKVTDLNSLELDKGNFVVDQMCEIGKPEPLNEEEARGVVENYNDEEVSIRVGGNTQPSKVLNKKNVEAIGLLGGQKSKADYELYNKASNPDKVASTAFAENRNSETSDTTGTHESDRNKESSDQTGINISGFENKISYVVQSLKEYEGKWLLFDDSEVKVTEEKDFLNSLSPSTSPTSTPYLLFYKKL
# Method in brief: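 Kinetic fluorescence assay: 1nM USP1/UAF1, 15 min compound preincubation, then 150nM Ub-Rho; 480/540 nm.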
# [13] = NFAT Signaling Pathway (AID 444); conditions: Jurkat NFAT-bla M1, carbachol, beta-lactamase ratio, 5 h; at 7.69 µM (top of the series) unless noted;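 note: carbachol stimulus at about its EC50 of 1 µM final; % is set by controls: 0 for no effect and ±100 for the full control effect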
# Method in brief: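 Jurkat cells carrying an NFAT-driven β-lactamase reporter and co-transfected muscarinic M1 receptor were treated with compound plus carbachol (1 uM final, an EC50 level) for 5 h at 37 °C. CCF4 loading followed for 1 h at RT; 460/530 nm ratio gave %activity.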
# [14] = at 7.69 µM (top of the series) unless noted
Structure (SMILES),Potency [1] [µM],"activity change, negative = inhibition ([2]; at 7.69 µM (top of the series)) [%]","activity change, negative = inhibition ([2]; at 17.2 µM (top of the series)) [%]",Potency [3],"activity, negative = inhibition ([4]; at 7.69 µM (top of the series)) [%]","activity, negative = inhibition ([4]; at 17.2 µM (top of the series)) [%]",Potency [5],Potency [6],Potency [7],Potency [8],Potency [9],Potency [10],Potency [11],Potency [12],"activity change, negative = inhibition [2, 14] [%]","activity change, negative = inhibition [13] [%]","activity, negative = inhibition [4, 14] [%]","activity change, negative = inhibition [3]"
COc1ccc2cc1Oc1ccc(cc1)C[C@H]1c3cc(c(OC)cc3CCN1C)Oc1c(OC)c(OC)cc3c1[C@@H](C2)N(C)CC3,> 11.4,-3.56,-5.15,inactive,-1.58,-5.25,> 20.6 µM and > 46 µM,> 20.6 µM and > 46 µM and > 9.22 µM,inactive,inactive,inactive,inactive,inactive,inactive,–,–,–,–
CCN=C(N)CSS(=O)(=O)O,> 11.4,–,–,inactive,–,–,> 46 µM,> 9.22 µM,inactive,–,–,–,–,–,9.8,-7.3,-20,–
Nc1ncnc2nn([C@H]3O[C@@H](CO)[C@@H](O)[C@H]3O)nc12,> 11.4,–,–,inactive,–,–,> 46 µM,> 9.22 µM,inactive,inactive,–,–,–,–,-9.36,5.89,-5.99,–
Cc1cc(=O)oc2c(OS(C)(=O)=O)c(OS(C)(=O)=O)ccc12,> 11.4,–,–,0.794 µM (active),–,–,> 46 µM,> 9.22 µM,inactive,inactive,–,–,–,–,-3.34,5.12,4.16,–
Oc1c(CN2CCOCC2)ccc(CN2CCOCC2)c1O,> 11.4,–,–,–,–,–,> 46 µM,> 9.22 µM,inactive,inactive,–,–,–,–,-1.19,13,-3.77,-11.9% [at 2.29 µM]
NN(CC(=O)O)CC(=O)O,> 11.4,–,–,inactive,–,–,> 46 µM,> 9.22 µM,inactive,inactive,–,–,–,–,-2.45,-1.35,-0.699,–
